Tau FP inhib: inhibitors of human tau fibril formation. Potency, µM (titrated, usually from 57.7 µM), for the others: at the highest dose activity, negative = inhibition, actives largely listed as inhibitors. 0.39% of 280,000 active. K18 P301L tau heparin fibrillization, Alexa594 FP, 6 h. AID 1468. P10636; note: potency is the fitted concentration of half-maximal effect; % is set by controls: 0 for no effect and ±100 for the full control effect; nearly all actives have a fitted effect of over 55% in size
Target sequence (P10636 561-689 P618L limits assumed): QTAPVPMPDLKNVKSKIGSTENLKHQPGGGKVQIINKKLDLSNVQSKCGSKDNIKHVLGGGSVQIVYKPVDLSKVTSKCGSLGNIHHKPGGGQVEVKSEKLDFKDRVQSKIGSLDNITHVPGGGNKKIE
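Recombinant K18 P301L […], labeled with Alexa 594 at 0.24 uM over 15 uM unlabeled; heparin inducer 20 uM final; 37 C, 6 hr; FP endpoint.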
Tau ThT inhib: blocks human tau fibril formation measured by thioflavin T | P10636 | recombinant tau K18 P301L, heparin-induced fibrillization, ThT fluorescence | Potency, µM (series often up to 57.4 µM), for the others: top-dose activity, negative = inhibition, usual class: inhibitors | 2.1% of 270,000 active; note: potency is the fitted concentration of half-maximal effect; % is set by controls: 0 for no effect and ±100 for the full control effect; nearly all actives have a fitted effect of over 55% in size
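Recombinant human tau K18 fragment […] carrying P301L, 15 uM unlabeled plus 0.24 uM Alexa 594-labeled, was fibrillized with 20 uM heparin in 100 mM sodium acetate pH 7 for 6 hr at 37 C; 30 uM ThT fluorescence read after 1 hr.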
Lamin A splicing: modulators of lamin A splicing. HeLa LMNA splicing GFP/RFP minigene ratio, 48 h. Potency, µM (highest dose often 46.1 µM), for inactives: at the highest dose ratio change, negative = inhibition, usual class: inhibitors. 0.01% of 200,000 active. AID 1487; active = well fitted inhibition curve with a large enough effect in the signal ratio, with a control signal flat, not every such curve was filed as active; inconclusive = small, poorly fitted or top-dose-only effect, or effect the other way, or a change in a side signal; the % refers to the signal ratio; note: potency is the fitted concentration of half-maximal effect; % is set by controls: 0 for no effect and ±100 for the full control effect
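S3 HeLa stable clones carrying a lamin A-EGFP splicing minigene plus DsRed2 were seeded at 600 cells/well in Opti-MEM with 2% FBS, pin-dosed and incubated 48 h at 37°C. Acumen cytometry (488 nm) gave the GFP/RFP total-intensity ratio.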
CBFb-RUNX1 inh: inhibitors of human CBF-beta and RUNX1 interaction; Potency, µM (doses to about 59.8 µM), inactives show at the top dose activity, negative = inhibition, hits mostly inhibitors; Q01196+Q13951; AlphaScreen CBFb-His/RUNX1-biotin binding, biochemical; AID 1477; 230,000 tested, under 10 active; note: % of control where 0% means no effect
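Read-out: AlphaScreen. Format: His-CBF-beta with biotinylated RUNX1 (30 nM each) preincubated 20 min, compound 15 min, Ni-chelate plus streptavidin beads 90 min; room temperature throughout.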
Tau fluor counter: counter-screen for tau fibril formation inhibitors. tau K18 P301L Alexa594 fluorescence, heparin fibrillization. Potency, µM (top dose mostly 57.7 µM), for inactives: at the highest dose activity change, negative = decrease. 0.93% of 280,000 active; note: potency is the fitted concentration of half-maximal effect; % is set by controls: 0 for no effect and ±100 for the full control effect; nearly all actives have a fitted effect of over 55% in size
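Human tau K18 P301L (15 uM unlabeled, 0.24 uM Alexa 594-labeled) in 100 mM sodium acetate pH 7 with 20 uM heparin, 6 hr at 37 C. ThT 30 uM added, 1 hr ambient; Alexa 594 FP and total fluorescence read at 555/632 nm.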
KDM4E inh: inhibitors of human JMJD2E histone demethylase | B2RXH2 | JMJD2E catalytic domain, FDH-coupled NADH fluorescence (FDH is formaldehyde dehydrogenase) | Potency, µM (titrated, usually from 57.1 µM), inactives show at the top dose activity change, negative = inhibition, usual class: inhibitors | 1.6% of 230,000 active | AID 2147; active = well fitted inhibition curve with a large enough effect, not every such curve was filed as active; inconclusive = small, poorly fitted or top-dose-only effect, or another doubt; inactive = no such curve, though single readings can be large or run the other way;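 note: potency is the fitted concentration of half-maximal effect; 0% = wells with enzyme and -100% = buffer wells without enzyme; nearly all actives have a fitted effect of over 50% in size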
Target sequence (B2RXH2 1-337 limits assumed): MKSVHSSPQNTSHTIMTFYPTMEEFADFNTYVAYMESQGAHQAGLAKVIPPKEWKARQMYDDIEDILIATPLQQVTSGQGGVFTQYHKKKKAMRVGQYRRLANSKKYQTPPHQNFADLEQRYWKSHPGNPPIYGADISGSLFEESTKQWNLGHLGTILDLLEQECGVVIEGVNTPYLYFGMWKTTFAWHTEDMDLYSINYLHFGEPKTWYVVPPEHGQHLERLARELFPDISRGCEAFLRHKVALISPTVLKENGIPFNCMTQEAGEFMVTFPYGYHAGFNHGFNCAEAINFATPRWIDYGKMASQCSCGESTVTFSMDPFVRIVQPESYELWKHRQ
* marks the source's active call; other numbers are inactive results; ? = inconclusive; · = no result given; [ ] = another dose, or the depositor's remark. Hits are enriched below; roughly 3.2% of the tested compounds scored in any of these assays. Unless noted, calls come from the whole dose curve; as a rule, active = well fitted curve in the direction sought with a large enough effect; inconclusive = small, poorly fitted or top-dose-only effect, or another doubt; inactive = no such curve, though single readings can be large; an effect the other way counts as inactive or inconclusive.

SMILES | Tau FP inhib | Tau ThT inhib | Lamin A splicing | CBFb-RUNX1 inh | Tau fluor counter | KDM4E inh
COc1ccccc1CNC(=O)c1cc2ccc3ccc(C)[nH]c3c2n1 | -8% | 6% | ? | · | -21% | ·
COc1cccc(CNC(=O)C(NS(=O)(=O)c2cccs2)C(C)C)c1 (stereo unspecified) | -4% | -4% | · | · | -13% | ·
O=C(Nc1cccc(Cl)c1)Nc1nnc(CC2=CCCCC2)s1 | 11µM* | 11% | -4% | 1% | ? | -8%
Cc1ccc2nc(/C(C#N)=C/c3ccc(-c4cccc([N+](=O)[O-])c4)o3)[nH]c2c1 | -5% | 1.4µM* | ? | 3% | ? | -1%
O=C(N/N=C/c1cc(Cl)cc([N+](=O)[O-])c1O)c1cc(-c2ccccn2)nc2ccccc12 | 5% | 8.9µM* | · | -7% | ? | 22µM*
O=[N+]([O-])c1ccc(CSc2ncnc3c2ncn3C2OC(CO)C(O)C2O)cc1 (stereo unspecified) | 4% | -8% | · | 11% | 3% | ·
CN(C)/N=N/c1nc[nH]c1C(N)=O | -14% | -2% | ? | 0% | -9% | ?
COc1cc(Nc2ncc3c(n2)CCN(Cc2cccc(C)c2)C3)cc(OC)c1 | -14% | -1% | 2%[46 µM] | · | ? | ·
O=C(Nc1ccc(Br)cc1F)c1cc(S(=O)(=O)NC2CCCC2)ccc1F | -12% | 7% | ? | · | -17% | ·
COc1ccc(NC(=O)O/N=C2/CCCc3ccc(OC)cc32)cc1 | ? | 14µM* | -6% | 2% | ? | ?
O=S(=O)(CCc1ccccc1)c1nnnn1-c1ccc(F)cc1Br | 0% | -5% | · | -11% | -3% | 3%
CCCN(CCC)S(=O)(=O)c1ccc(NC(=O)c2cc(C(=O)OC)cc([N+](=O)[O-])c2)cc1 | 13% | -3% | 12% | -1% | 8.9µM*[quencher] | 3%
COc1cc(/C=N/NC(=O)c2ccccc2)ccc1O | 2% | -16% | · | 5% | -2% | ?
N#CC12COC3(CCCCC3C1(C#N)C#N)OC2=N (stereo unspecified) | ? | 14µM* | · | 4% | -22% | ?
CCS(=O)(=O)N1CC(=O)N(c2ccc(Cl)cc2)C(C)(C(=O)NC2CCCCC2)C1 (stereo unspecified) | 1% | 3% | 1%[46 µM] | · | 0% | ·
NCCCC[C@H](NC(=O)[C@H](Cc1c[nH]c2ccccc12)NC(=O)[C@H](CC(=O)O)NC(=O)[C@H](Cc1cnc[nH]1)NC(=O)[C@H](CO)NC(=O)[C@H](Cc1c[nH]c2ccccc12)NC(=O)[C@H](Cc1cnc[nH]1)NC(=O)[C@@H]1CCC(=O)N1)C(=O)N1CCC[C@H]1C(=O)NCC(N)=O | · | · | · | 12% | · | ·
CCCCC/C=C\C[C@@H](O)/C=C/C=C\CCC(=O)O | 2% | -7% | · | 4% | -11% | 2%
COc1ccc2nc(NC(=O)Nc3cccc4ccccc34)sc2c1 | -11% | -15% | · | -7% | ? | ?
COc1cc(OC)c(NC(=O)Cn2cnc3nc4c(cc3c2=O)CCCC4)cc1Cl | 2% | 0% | -2%[46 µM] | · | -10% | ·
CCc1ccccc1N(CC)C(=O)C(=O)Nc1ccc2nc3n(c(=O)c2c1)CCCCC3 | ? | -6% | · | · | -14% | ·
CCN(CC)CCN(C(=O)c1ccco1)c1nc2c(C)cccc2s1 | -9% | -1% | -15%[46 µM] | · | -18% | ·
CCOC(=O)c1ccc(NC(=O)CC2Nc3cccc4cccc(c34)NC2=O)cc1 (stereo unspecified) | ? | 13µM* | · | · | 8.9µM*[quencher] | ·
O=C(/C=C/c1ccc(O)c(O)c1)O[C@H](Cc1ccc(O)c(O)c1)C(=O)O | ? | 13µM* | · | · | 14µM*[quencher] | ?
O=C(Cc1cccs1)N/N=C/c1ccccc1 | -9% | -11% | · | 6% | -13% | 7%
CCC(=O)Nc1c(OC(=O)CC)ccc2c(C)cc(=O)oc12 | ? | -14% | -18% | -5% | -6% | 4µM*
